Reference: PubChem BioAssay (NCI)
Compounds without any hit were thinned out: in the full panel of roughly 79,000, 15% have a hit. Values without a mark were called inactive. Active and inactive are the calls of the source. Rule as the data show it: active = growth inhibition above about 70%; inactive = the rest. Where a SMILES comes first, the peptide text is derived from it. [ ]: non-standard residue; d: D form. The star is where a group is joined. NMeAc5c = CNC1(C(=O)O)CCCC1; Boc = CC(C)(C)OC(=O)*; OBn = c1ccc(CO*)cc1

Legend:
[1] = NCI Yeast Anticancer Drug Screen. Data for the rad50 strain (AID 155);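 also: 0% = growth of vehicle-only cultures of the same strain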; settings: S. cerevisiae rad50 strain growth inhibition; at 50.0 µM; active compounds read high
Method in brief: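 Relative growth inhibition (compound vs vehicle) was measured in yeast with a defined repair-gene alteration.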

[2] = NCI Yeast Anticancer Drug Screen. Data for the mec2-1 strain (AID 157); settings: S. cerevisiae mec2-1 strain, at 50.0 µM, active compounds read high
Method in brief: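 Vehicle-treated cultures served as reference for growth inhibition of compound-exposed mec2-1 yeast.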

[3] = NCI Yeast Anticancer Drug Screen. Data for the sgs1 mgt1 strain (AID 161);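 also: 0% = growth of cultures given vehicle only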; settings: S. cerevisiae sgs1 mgt1 strain, at 50.0 µM, active compounds read high
Method in brief: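 Inhibition of yeast growth, normalised to vehicle-treated controls, is reported for a strain bearing genetic alterations in DNA damage repair.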

[4] = NCI Yeast Anticancer Drug Screen. Data for the cln2 rad14 strain (AID 165);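 also: 0% = growth equal to vehicle treated cultures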; settings: S. cerevisiae cln2 rad14 strain, at 50.0 µM, active compounds read high
Method in brief: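 Each compound was tested on cln2 rad14 yeast. Inhibition of growth was calculated against vehicle-exposed controls.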

[5] = NCI Yeast Anticancer Drug Screen. Data for the bub3 strain (AID 167); settings: S. cerevisiae bub3 mutant strain, at 50.0 µM, active compounds read high
Method in brief: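 Screening used yeast with an engineered genetic alteration affecting cell cycle control. Compound-exposed cultures were compared with vehicle cultures, and reduced growth was taken as inhibition.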

[6] = NCI Yeast Anticancer Drug Screen. Data for the mlh1 rad18 strain (AID 175); settings: S. cerevisiae mlh1 rad18 strain growth inhibition; at 50.0 µM; active compounds read high
Method in brief: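 Vehicle-treated cultures served as the reference for growth inhibition in a yeast strain carrying DNA damage repair alterations exposed to each compound.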

Row | SMILES | growth inhibition [1] | growth inhibition [2] | growth inhibition [3] | growth inhibition [4] | growth inhibition [5] | growth inhibition [6]
1 | C/C=C(/C)C(=O)O[C@@H]1c2c(C)coc2C(=O)[C@@]2(OC(C)=O)CCC[C@@](C)(O)[C@@]12C | 26.8% | 9.55% | 24.3% | 22.6% | 39.4% | 43.9%
2 | O=CNNC(=O)Nc1cccc2ccccc12 | -29.9% | -8.85% | -20% | -5.75% | -32.1% | -25.5%
3 | CN1C(=O)CCC1(O)C1C=CC=CC1 (stereo unspecified) | 16.8% | 7.55% | 1.75% | 16.9% | -4.9% | -2.85%
4 | O=C(Oc1ccc2c(=O)cc(-c3ccccc3)oc2c1OC(=O)c1ccccc1)c1ccccc1 | 3% | 7.6% | -0.85% | -3.15% | -14.1% | 3%
5 | O=C(Nc1ccc(Cl)cc1)Oc1ccc(Br)cc1Br | 10.9% | -3.95% | 10.7% | 4.65% | -2.7% | 13.2%
6 | COC1(OC)C(c2ccco2)C(C#N)(C#N)C1(OC)OC (stereo unspecified) | -5.65% | -1.95% | -8.05% | -38% | -4.85% | -0.9%
7 | O=c1[nH]nc(Cc2ccc(Cl)cc2)n1/N=C\CC/C=N\n1c(Cc2ccc(Cl)cc2)n[nH]c1=O | -18.4% | -0.9% | -14.1% | -4.05% | -13.3% | -3%
8 | CNc1nc(NC)nc(-c2ccccc2)n1 | -25.2% | -16.1% | -26.9% | -55% | -22.6% | -22.9%
9 | COC(=O)c1cc([N+](=O)[O-])c(Sc2ncnc3nc[nH]c23)c([N+](=O)[O-])c1 | 53% | 25.6% | 24.4% | 80% (active) | 26.9% | 34.8%
10 | O=C1COCCO1 | 2.45% | -8.55% | 6.45% | -14% | -6.55% | -19.5%
11 | CCC(=O)C(C)C(=O)N(CC(C)C)CC(C)C (stereo unspecified) | -12.7% | -6.85% | -5.3% | -11.8% | -0.2% | -19.8%
12 | O=S(=O)(Nc1cccc(F)c1)c1ccc(F)cc1 | -12.5% | -10.4% | -3.6% | 0.3% | -9.95% | 11.6%
13 | Cc1ccc2c(c1)[nH]c(=S)n2C=C(C#N)C#N | -23.6% | -42.4% | -1.1% | 0.75% | -0.55% | -5.15%
14 | Nc1nc(=O)n(C2CC(O)C(CO)O2)cc1I (stereo unspecified) | -43.3% | 1% | 7.55% | -17.2% | -0.8% | 11.2%
15 | CCOC(=O)C(O)(NC(=O)Nc1ccc(F)cc1)C(F)(F)F (stereo unspecified) | -22.4% | -22.3% | -72.9% | -35.9% | -37.3% | -60.9%
16 | COc1ccc(C2=Nn3c(nc4sc(C)c(C)c4c3=O)SC2)cc1 | 2.45% | -8.15% | -3.7% | 19.1% | 2.95% | -14.3%
17 | Cc1cn(CCCn2cnc3c(=O)[nH]cnc32)c(=O)[nH]c1=O | -13.1% | -22.1% | -16.7% | -3.15% | -21.6% | -3.25%
18 | N=C(N)SCc1cn2ccccc2n1 | -37% | -30.5% | -62.7% | 1.35% | -27.6% | -50.8%
19 | C[N+](C)(C)CC(=O)N/N=C(/C=C/c1ccccc1)CC1OC(=O)c2ccccc21 (stereo unspecified) | -9.65% | -11.4% | -3.5% | 16.2% | -7.5% | 3.9%
20 | O=C(C1=Cc2ccccc2OC1)N1CCN(c2ccccc2Cl)CC1 | 12.3% | 20.2% | 34.6% | 24.4% | 38% | 40.1%
21 | CN(C)CC1CCCCCCCCCC(CN(C)C)C1=O (stereo unspecified) | -26.4% | 19.9% | -11.3% | -1.6% | -21.4% | 66.7%

Row | SMILES | growth inhibition [1] | growth inhibition [2] | growth inhibition [3] | growth inhibition [4] | growth inhibition [5] | growth inhibition [6]
22 | CN(C(=O)C(Cc1ccccc1)NC(=O)OC(C)(C)C)C1(C(=O)NC(Cc2ccccc2)C(=O)OCc2ccccc2)CCCC1 (stereo not drawn) (Boc-Phe-[NMeAc5c]-Phe-OBn; configuration not given here) | -3.35% | 15.6% | -4.5% | 11.8% | 8.6% | 13.6%
23 | O=c1c2[nH]cnc2ncn1Cc1ccccc1 | 0.95% | 1.35% | 0.3% | -32.5% | -20.6% | -6.25%
24 | CCOC(=O)c1ccccc1S(=O)(=O)c1ccccc1C(=O)OCC | 1.4% | 16.9% | 9.85% | 11.2% | 5.2% | 10.4%
25 | CCCOC(=O)CCCCCC1CCCCC1 | 15.2% | 6.1% | -5.8% | -33.1% | -8.1% | 8%
26 | O=C(/C=C/c1ccc(OCc2ccccc2)c(OCc2ccccc2)c1)OCc1ccccc1 | -12% | -9.65% | -5.15% | -33.9% | -3.45% | -34.8%
27 | O=C1CC(C(=O)O)CC(=O)CC(C(=O)O)C1 (stereo unspecified) | -0.7% | -13.2% | -10.6% | -33.4% | 14.9% | 18.9%
28 | CCC1(C)CC(=O)N(C/C=C(\C)CCC(=O)O)C(=O)C1 | -3.35% | 4.5% | -0.45% | -8.4% | 7% | -7.45%
29 | CN(CN(C)N=Nc1ccc(Br)cc1)CN(C)N=Nc1ccc(Br)cc1 | -0.7% | 19.6% | 4.45% | 23.2% | 5.1% | 15%
30 | COC(=S)OC1CC(n2cnc3c(N)ncnc32)OC1CO[Si](C)(C)C(C)(C)C (stereo unspecified) | -10.2% | -8.25% | 2.55% | -1.2% | 11.1% | 4.9%
31 | N#CCCCCN1CCOCC1 | 10.3% | -7.5% | -21.7% | 22.1% | -8.9% | 20.7%
32 | NC(=S)N=Nc1c(O)[nH]c2ccccc12 | 12.8% | -9.8% | -5.9% | 4.85% | 9.95% | 6.55%
33 | C=CCOC(=O)c1ccccc1O | 12.9% | -12.1% | -13.3% | -0.9% | -21.2% | 12.8%
34 | CC(C)=Nn1cnc2nccnc2c1=O | 2.55% | -6.05% | -14.2% | -40% | -13.3% | -1.6%
35 | Cc1ccc([N+](=O)[O-])cc1NC(=O)C(=O)C(C(=O)c1ccccc1F)C1OC(=O)c2ccccc21 (stereo unspecified) | -3.1% | 5.7% | -14.4% | 13.1% | -1.1% | -1.9%
36 | COc1cccc2c1OC(=O)C(S(=O)(=O)c1ccccc1)C2 (stereo unspecified) | -7.8% | -3.95% | 5.5% | -37.5% | -7.25% | -3.65%
37 | O=C1CCCCC1C(O)(C(F)(F)F)C(F)(F)Cl (stereo unspecified) | -20.4% | -28.9% | -36.7% | -13.7% | -30.2% | -20.1%
38 | Nc1ccc(S(=O)(=O)Nc2nc(CN3CCCCC3)cs2)cc1 | 7.25% | -2.5% | 3.3% | -38.5% | -1.4% | -7.85%
39 | CCCCCCCC/C=C\CCCCCCCC(=O)NCCN1CCCCC1 | 99% (active) | 99.5% (active) | 99.6% (active) | 97.8% (active) | 99% (active) | 99.2% (active)
40 | CCC1CN2C(=N1)c1ccccc1-c1cc([N+](=O)[O-])ccc12 (stereo unspecified) | 94% (active) | 43% | -20.2% | 51.3% | 54% | 94.2% (active)
41 | COC(=O)C1C=CN(N(C)C)C2=C1C(=O)c1c(O)cccc1C2=O (stereo unspecified) | 86% (active) | 93% (active) | 89.2% (active) | 88.1% (active) | 89.5% (active) | 90.2% (active)
